Screens from PubChem.
Sampled rows, rich in hits. Any-hit rate of the full collection: about 1.5%.
Mtb hypoxia rep – inhibitors of hypoxia-regulated fluorescent reporter in Mycobacterium tuberculosis | AID 1159583 | fluorescence inhibition, % (no concentration beside the values) | 300,000 compounds, 0.1% hits | M. tuberculosis hypoxia-regulated fluorescent reporter, fluorescence; in the data active means fluorescence inhibition mostly above about 23%, no sharp cut-off; inactive means mostly below about 17%
PrPC TRFRET – cell surface PrPC inhibition, primary TR-FRET screen | TR-FRET read-out | inhibition, % at 13.8 µM | 370,000 compounds, 0.43% hits | P04156; in the data active means inhibition above about 24%; further: 0% = median of the test wells and 100% = reference compound wells
MazEF act – MazEF (E. coli) toxin RNase activation. P0AE70. FAM/BHQ RNA-DNA oligo cleavage fluorescence, 5 h. activation, % at 20 µM. 350,000 compounds, 0.32% hits; in the data active means activation above about 50%
Target sequence (P0AE70 whole entry, looked up): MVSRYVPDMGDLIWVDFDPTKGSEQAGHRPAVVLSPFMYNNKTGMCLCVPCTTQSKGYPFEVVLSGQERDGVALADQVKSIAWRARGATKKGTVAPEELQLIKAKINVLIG
VHR inh abs – DUSP3 (human) phosphatase inhibition | P51452 | recombinant VHR phosphatase, pNPP absorbance | inhibition, % at 13.3 µM | 290,000 compounds, 0.52% hits | AID 1654; in the data active means inhibition above about 50%
Target sequence (P51452 whole entry, looked up): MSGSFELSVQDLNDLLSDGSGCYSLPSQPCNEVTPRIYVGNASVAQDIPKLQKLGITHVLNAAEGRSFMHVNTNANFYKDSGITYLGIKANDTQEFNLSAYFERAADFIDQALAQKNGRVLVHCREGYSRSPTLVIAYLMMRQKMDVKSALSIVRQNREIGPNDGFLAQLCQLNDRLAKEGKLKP
PrP 5UTR inh – suppresses PrP 5' UTR mRNA reporter expression | cell-based PrP 5' UTR mRNA reporter, plate reader | inhibition, % (no concentration beside the values) | 340,000 compounds, 0.35% hits | AID 488862; in the data active means inhibition above about 52%; further: 0 = median of the neutral control wells
3CLpro inhibitor – SARS-CoV 3CLpro protease inhibition; P0C6X7; recombinant SARS-CoV 3CLpro, quenched FRET peptide cleavage; inhibition, % at 6 µM; 290,000 compounds, 0.14% hits; AID 1706; in the data active means inhibition above about 12%
Numbers without * were called inactive; / = no result shown; + = active, no number.

SMILES	Mtb hypoxia rep	PrPC TRFRET	MazEF act	VHR inh abs	PrP 5UTR inh	3CLpro inhibitor
O=C1c2ccc3c4c(ccc(c24)C(=O)N1Cc1cccnc1)C(=O)N(Cc1cccnc1)C3=O	/	/	/	26	/	2
CCN(CC)S(=O)(=O)c1ccc(NC(=O)CSc2cccc[n+]2[O-])cc1	8	/	7	52*	-26	0
CNC(=S)NN=Cc1c(C)c(C(=O)c2ccc(F)cc2)n2ccccc12	-1	/	/	/	/	/
COc1ccc(-n2ccc(=O)c(C(=O)Nc3ccc(S(=O)(=O)Nc4nccs4)cc3)n2)cc1	10	-1	9	58*	6	-6
CSc1ccc(CNCc2ccc3c(c2)OCO3)cc1	2	-4	9	55*	-4	4
Fc1ccc2nc(Nc3nc4cc5c(cc4s3)OCO5)sc2c1	7	-6	3	3	-52	-2
O=C1CSC(=NN=Cc2ccco2)N1c1ccccc1	6	/	/	/	/	/
COC(=O)Cn1c2ccccc2c2nc3ccccc3nc21	-8	-9	-18	4	-22	2
Cc1ccc(C)c(S(=O)(=O)NCC(=O)Nc2sc3c(c2C(N)=O)CCC(C)C3)c1 (stereo unspecified)	/	-1	56*	4	-20	-2
COc1ccc(NC(=O)ON=Cc2ccccc2Cl)cc1	7	/	/	/	/	/
Cc1nc(-c2cccc(NC(=O)c3ccco3)c2)cs1	8	-3	-2	-15	-33	-4
COc1ccc(CN(C)C(=O)c2cccc(Oc3ccccc3)c2)c(OC)c1OC	-2	-1	55*	22	-9	0
Cn1c(NCc2ccccc2)nc2cc(-c3ccccc3)sc2c1=O	/	3	/	/	/	/
Cc1ccnc2nc(C(=O)Nc3nc4ccccc4s3)nn12	53*	3	5	14	-30	-2
CC(=O)NCCNC(=O)c1ccc(CSc2nc3ccccc3s2)cc1	/	-13	/	60*	18	-1
CC(=O)Nc1ccc(NC(=S)NC(=O)C2CCCC2)cc1	2	-5	6	60*	-42	1
CCCC(C)NC(=O)c1sc2nc3n(c(=O)c2c1C)CCC3 (stereo unspecified)	16	-7	4	54*	-16	4
CC(NC(=O)c1ccc(F)cc1)c1ccccc1 (stereo unspecified)	56*	-4	0	-8	-7	3
CC(=O)c1cccc(S(=O)(=O)N(Cc2cc3cc4c(cc3[nH]c2=O)OCCO4)CC2CCCO2)c1 (stereo unspecified)	9	2	-4	17	-14	5
CCN(CC)CCNC(=O)Cc1c(C(=O)O)n(CC)c2ccccc12	1	3	1	6	-11	-2
CC(C)N1CC2=C(OC(N)=C(C#N)C2c2cccnc2)/C(=C/c2cccnc2)C1 (stereo unspecified)	7	3	64*	14	-13	-3
CC(/C=C/c1ccccc1)=NNC(=O)CCc1ccccc1	3	/	/	/	/	/
O=C(Nc1ccccc1OC(F)F)c1ccc(F)cc1	-10	0	-7	-8	-12	1
CCCc1cc(-n2ccnc2)n2c(nc3ccccc32)c1C#N	/	-5	82*	-5	-13	-2
Cc1cc(C)c2c(CC(=O)NN(C)C)coc2c1	0	2	-3	53*	-38	1
SMILES	Mtb hypoxia rep	PrPC TRFRET	MazEF act	VHR inh abs	PrP 5UTR inh	3CLpro inhibitor
C=CCNC(=O)N1CCC(n2nccc2NC(=O)CCCc2ccccc2)CC1	-1	-4	1	56*	2	-1
Cc1ccc(C)c(SCC(=O)OCC(=O)Nc2ncc(C(F)(F)F)cc2Cl)c1	3	3	-7	-3	-22	-1
CCOc1ccc(CSC(=N)N)cc1	1	6	5	7	-12	-4
CCn1c(SCC(=O)Nc2nc(-c3ccccc3)cs2)nc2c1c(=O)n(C)c(=O)n2C	11	-1	11	1	-6	-1
COc1ccc(Cn2cc3c(-c4ccc(F)cc4)nnc-3c3cc(OC)c(OC)cc32)cc1	6	22	558*	-2	-23	-10
COc1ccc(-c2nnc(SCC(=O)Nc3ccc(C)cc3)n2C)cc1	8	2	3	2	-57	1
O=C1CC(c2ccc(O)cc2)Oc2cc(OC3OC(CO)C(O)C(O)C3O)cc(OC3OC(CO)C(O)C(O)C3O)c21 (stereo unspecified)	-3	/	/	/	/	/
c1csc(CN2CCNCC2)c1	-5	3	6	56*	-28	0
COC(=O)C1=C(C)NC2=C(C(=O)c3ccccc32)C1c1cccc(OC)c1 (stereo unspecified)	4	2	7	18	-16	4
COCCCn1c(=O)/c(=C\c2ccccc2OC(F)F)s/c1=C(/C#N)C(=O)NCCOC	/	-1	83*	7	-14	-3
CC(C)(C)OC(=O)NC(C(=O)OC(C)(C)C)c1ccccc1 (stereo unspecified)	2	/	/	/	/	/
COC(=O)c1nn2c(C(F)(F)F)cc(-c3ccc(Br)o3)nc2c1Br	11	-9	111*	-7	/	4
COc1ccccc1OCC(=O)NN=C1C=C(C)CC1	17	/	/	/	/	/
CNc1nc(NN=Cc2cc([N+](=O)[O-])ccc2F)nc(Nc2ccccc2)n1	5	/	/	/	/	/
COCCCNC(=O)/C(C#N)=c1\s/c(=C\c2ccccc2OC(F)F)c(=O)n1CCCOC	/	-6	98*	-28	-14	2
Brc1ccc2nc(-c3ccco3)c(Cc3ccsc3)n2c1	/	34*	/	/	/	/
Cn1cc(/C=C/c2cc[n+](C)cc2)c2cc(Cl)ccc21	35*	-59	-520	24	-14	-12
CCOC1OC(C(=O)N2CCOCC2)=CC(c2cn(C(C)=O)c3ccccc23)C1CCCO (stereo unspecified)	6	/	/	/	/	/
CCOC(=O)C1CCN(S(=O)(=O)c2ccc(-c3ccc(=O)[nH]n3)o2)CC1	-5	-5	-28	51*	-18	-8
CC1CCCCN1CCCNC(=O)CN1C(=O)c2cccnc2Oc2ccccc21 (stereo unspecified)	0	7	-4	56*	-20	-1
COc1ccc(CC(NC(C)=O)C(=O)NC2CCN(C(=O)c3cccc(Cl)c3)CC2)cc1OC (stereo unspecified)	-13	6	7	53*	2	1
CCC(C)c1ccc(NC(=O)CC(C)=NNC(=O)c2cnccn2)cc1 (stereo unspecified)	4	/	/	/	/	/
CC(=O)c1c(C)[nH]c(C(=O)N2CCN(c3ccccn3)CC2)c1C	0	-2	-4	57*	-17	-7
Cc1ccc(-c2nn3c(C)nnc3c3ccccc23)cc1S(=O)(=O)NCCN1CCOCC1	5	10	-3	52*	-12	2
COc1cc(/C=N/NC(=O)CCC(=O)Nc2ccc(C)cc2)ccc1O	/	7	5	52*	-19	0
COc1ccc(-n2c(=S)[nH]c3sc(-c4ccccc4)cc3c2=O)c(OC)c1	20	3	0	-1	-3	1
O=C(O)CC1S/C(=N\N=C2CCCCCC2)N(c2ccccc2)C1=O (stereo unspecified)	/	-1	1	21	-12	4
